TexasRed fluor: alters Texas Red total fluorescence, flagging assay interference. TRb/SRC2 Texas Red total fluorescence interference. Potency, µM (doses to about 106 µM), for the others: top-dose fluorescence change, negative = quenching. 280,000 compounds, 0.29% hits. AID 1479; active means well fitted curve in either direction with a large enough effect; inconclusive means small, poorly fitted or top-dose-only effect
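Human TRβ ligand-binding domain (0.6 uM) and Texas Red SRC2 peptide (20 nM) in Tris buffer with 1 uM T3 and 5% DMSO were incubated with pinned compound for 5 hr at ambient temperature. Total fluorescence was computed as S + 2P (555/632 nm).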
GoLoco inh red: inhibitors of human Gai1-RGS12 GoLoco interaction (red fluorophore). P63096. Gai1:RGS12 GoLoco peptide FP, rhodamine, 10 min. Potency, µM (series often up to 61.6 µM), without a hit: top-dose activity, negative = inhibition, usual class: inhibitors. 230,000 compounds, 0.44% hits. AID 880; active means well fitted inhibition curve with a large enough effect, not every such curve was filed as active; inactive means no such curve, though single readings can be large or run the other way; further: nearly all actives have a fitted effect of over 30% in size
Target sequence (P63096 whole entry, looked up): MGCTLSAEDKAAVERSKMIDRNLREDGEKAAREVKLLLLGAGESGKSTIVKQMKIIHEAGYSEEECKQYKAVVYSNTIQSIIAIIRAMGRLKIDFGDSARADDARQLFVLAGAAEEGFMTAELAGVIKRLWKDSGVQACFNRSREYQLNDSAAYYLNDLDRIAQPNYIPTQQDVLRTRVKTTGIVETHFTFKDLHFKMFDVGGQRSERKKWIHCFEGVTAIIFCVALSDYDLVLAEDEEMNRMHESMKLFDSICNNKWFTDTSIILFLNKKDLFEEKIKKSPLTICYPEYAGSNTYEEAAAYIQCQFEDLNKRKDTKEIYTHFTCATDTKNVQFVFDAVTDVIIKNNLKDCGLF
Tau fluor cs: counter-screen for tau fibril formation inhibitors | tau K18 P301L Alexa594 fluorescence, heparin fibrillization | Potency, µM (highest dose often 57.7 µM), inactives show top-dose activity change, negative = decrease | 280,000 compounds, 0.93% hits; further: nearly all actives have a fitted effect of over 55% in size
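Human tau K18 P301L (15 uM unlabeled, 0.24 uM Alexa 594-labeled) in 100 mM sodium acetate pH 7 with 20 uM heparin, 6 hr at 37 C. ThT 30 uM added, 1 hr ambient; Alexa 594 FP and total fluorescence read at 555/632 nm.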
TRb-SRC2 inh: inhibitors of human thyroid hormone receptor beta-SRC2 interaction; 280,000 compounds, 0.065% hits; AID 1469; TRbeta-SRC2 peptide binding, fluorescence polarization; receptor liganded with 1 µM T3; Potency, µM (top dose mostly 106 µM), for inactives: at the top dose activity change, negative = inhibition, most hits filed as inhibitors;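 further: plate controls were bound peptide for no effect and peptide without receptor for full effect; nearly all actives have a fitted effect of over 50% in size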
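Fluorescence polarization of 20 nM Texas Red SRC2 peptide (20-aa NR interaction domain) bound to 0.6 uM human TRb ligand-binding domain, with 1 uM T3, after 5 hr at ambient temperature; inhibition seen as decreased polarization.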
Tau FP inhib: tau fibrillization inhibition (FP); P10636; 280,000 compounds, 0.39% hits; Potency, µM (highest dose often 57.7 µM), for the others: at the top dose activity, negative = inhibition, hits mostly inhibitors; K18 P301L tau heparin fibrillization, Alexa594 FP, 6 h; AID 1468; further: nearly all actives have a fitted effect of over 55% in size
Target sequence (P10636 561-689 P618L limits assumed): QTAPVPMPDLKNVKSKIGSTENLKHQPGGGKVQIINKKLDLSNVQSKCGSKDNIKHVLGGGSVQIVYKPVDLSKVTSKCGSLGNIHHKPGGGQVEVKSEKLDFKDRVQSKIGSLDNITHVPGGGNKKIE
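Human tau K18 […] P301L fragment, 15 uM unlabeled plus 0.24 uM Alexa 594-labeled tau (final), with compound and 20 uM heparin in 100 mM sodium acetate pH 7; 6 hr at 37 C, then Alexa 594 FP read.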
Tau ThT inhib: inhibitors of human tau fibril formation, thioflavin T binding. P10636. recombinant tau K18 P301L (four-repeat tau fragment), heparin-induced fibrillization, ThT fluorescence. Potency, µM (titrated, usually from 57.4 µM), without a hit: at the top dose activity, negative = inhibition, hits mostly inhibitors. 270,000 compounds, 2.1% hits. AID 1460; further: nearly all actives have a fitted effect of over 55% in size
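Heparin-induced fibrillization of the P301L-mutant K18 repeat-domain fragment of human tau was followed by ThT binding in quantitative high-throughput format.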
An asterisk follows results filed as active; ? = inconclusive; nt = not tested or not shown; [ ] = remark or other dose. An excerpt weighted towards active compounds, which were near 3.1% of everything screened. Unless noted, the call rests on the fitted dose curve; in most records, active means well fitted curve in the direction sought with a large enough effect; inconclusive means small, poorly fitted or top-dose-only effect, or another doubt; inactive means no such curve, though single readings can be large; an effect the other way counts as inactive or inconclusive. Unless noted, on the % scale 0 is the no-effect control and ±100 the full control effect; potency means the concentration at half of the fitted maximal effect.

SMILES | TexasRed fluor | GoLoco inh red | Tau fluor cs | TRb-SRC2 inh | Tau FP inhib | Tau ThT inhib
Cc1c(Cl)cccc1NC(=O)C1CCN(c2ncnc3c2nc2n3CCCCC2)CC1 | 20µM*[quencher] | nt | -11% | -8% | -4% | ?
O=C(CS(=O)(=O)c1cccc2nsnc12)NCc1ccc(Cl)cc1 | 1.8µM*[quencher] | nt | -1% | -18% | 1% | 1%
Fc1ccc(Nc2nc(SCc3ccccc3F)nc3ccccc23)cc1 | -1% | nt | ? | 10% | 7.9µM* | ?
CNC(=O)c1c(NC(=O)c2nc3ccccc3s2)sc2c1CCC2 | -15% | 52% | ? | 10% | 12% | 7.1µM*
COc1ccc(N=Nc2ccc(O)c3ncccc23)cc1 | -4% | 9% | -26% | 3% | ? | 1.4µM*
CC(C)(O)C1Cc2cc(/C=C/C(=O)O)c(O)cc2O1 (stereo not drawn) | -5% | 28µM* | -11% | 1% | -5% | -12%
COc1cc(NC(=O)Nc2cccc([N+](=O)[O-])c2)cc(OC)c1 | -4% | 18% | 14µM*[quencher] | -3% | ? | ?
CCOC(=O)Cc1cc(=O)n2[nH]c(C)c(-c3ccccc3)c2n1 | 45µM*[fluorescent] | 119% | 1% | ? | -5% | -7%
CC(C)c1cc(Nc2cccc(O)c2)cc(C(C)C)c1O | 0% | 4% | ? | 7% | ? | 32µM*
COCCn1c(SCC(=O)Nc2ccc(OC)cc2)nc2c(oc3ccccc32)c1=O | 0% | 2% | -4% | -3% | -11% | -1%
CCN1C=C(C(=O)OC)C(c2cccc(OC)c2OC)C(C(=O)OC)=C1 | -4% | 12% | -3% | -2% | -4% | 1%
CCCOC(=O)c1ccc(Oc2cn[nH]c2-c2ccc(OC)cc2O)cc1 | 0% | 0% | 11µM*[quencher] | 8% | ? | ?
O=c1[nH][nH]cc1C=Nc1cc(Cl)ccc1O | 1% | 2% | -6% | 2% | -1% | -15%
COc1ccc(NS(=O)(=O)c2ccc3nc(COc4ccc5ccccc5c4)[nH]c3c2)cc1 | -7% | nt | -6% | -4% | -1% | 1%
CCOc1ccc(CCNC(=O)c2ccc3[nH]c(C)c(C)c3c2)cc1 | 0% | nt | 25µM*[quencher] | 0% | 16% | ?
Cc1c(NC(=O)Nc2ccccc2C(F)(F)F)sc2nc3n(c(=O)c12)CCC(C)CC3 (stereo not drawn) | 4% | nt | 13µM*[quencher] | 8% | ? | -18%
O=C1C2=CC[C@H]3C(=O)N(c4cccc(Oc5ccccc5)c4)C(=O)[C@@H]3[C@@H]2[C@H](O)[C@@H]2O[C@H]12 | -4%[11.2 µM] | nt | -11%[11.6 µM] | 4%[11.2 µM] | ? | ?
CCOC(=O)C1=C(C)NC2=C(C(=O)c3ccccc32)C1c1cccnc1 (stereo not drawn) | 0% | 18% | -9% | 1% | 6% | ?
Cc1ccc(-c2csc(-c3c(N)c(C(=O)c4ccc5c(c4)OCO5)n4ccccc34)n2)cc1 | -2% | nt | ? | -7% | 19% | ?
CCn1c(CNC(=O)C23CC4CC(CC(C4)C2)C3)nnc1SCC(=O)Nc1ccccc1 | 0% | nt | -13% | -5% | -2% | -1%
N#C/C(=C/c1ccccc1Cl)c1nc(-c2cc3ccccc3oc2=O)cs1 | ? | nt | -14% | -7% | -11% | -2%
CCOC(=O)CNC(=O)CSc1nc2c(C)cccc2cc1CC | 2% | 10% | 0% | -2% | -1% | -8%
Cc1ccc(CN2C(=O)C(=O)c3cc(Br)cc(C)c32)cc1 | -4% | nt | ? | 8% | ? | 28µM*
Cc1ccc(C2NC(=O)NC3=C2CCc2ccccc23)cc1 (stereo not drawn) | 2% | -7% | -4% | 4% | -1% | ?
Cc1cccc(-c2nnc(N)s2)c1 | 2% | 2% | 1% | 0% | 8% | -4%
O=C(O)CCCNc1cc(N2CCC3(CC2)OCCO3)c2noc3c2c1C(=O)c1ccccc1-3 | 45µM*[fluorescent] | 126% | ? | 22µM* | ? | 25µM*
CCOc1cc(/C=C2\NC(=O)NC2=O)cc([N+](=O)[O-])c1O | -7% | -3% | -10% | 1% | -1% | nt

Bioassay records (PubChem BioAssay)
